Activity calls are given as the source filed them.
Key:
[1] = small molecules captured by biotinylated probe aFSTL3 – biochemical, small-molecule microarray, fluorescence 635/667, stem cell growth factor project, primary screen (AID 1064); conditions: higher = more signal;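 note: measures binding of the biotinylated anti-FSTL3 antibody to printed compounds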
[2] = binders from COS7 lysate, DM2A8 probe, primary screen, torsin A project, cell lysate, small-molecule microarray, fluorescence 635/667 (AID 1065); conditions: higher = more signal, COS7 lysate expressing mutant human TOR1A
[3] = small molecules captured by biotinylated probe aFGF2 – biochemical, small-molecule microarray, fluorescence 635/667, stem cell growth factor project, primary screen (AID 1067); conditions: higher = more signal;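 note: measures binding of biotinylated aFGF2 protein to printed compounds on slides; z-score merges feature fluorescence and signal-to-noise across triplicate slides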
[4] = small molecules captured by biotinylated probe aFGF10 – biochemical, small-molecule microarray, fluorescence 635/667, stem cell growth factor project, primary screen (AID 1071); conditions: higher = more signal;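 note: score merges 667 nm spot intensity and signal to noise from triplicate slides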
[5] = target: Neurogenic locus notch homolog protein 2 (Homo sapiens) (UniProt Q04721); assay: small molecules binding Notch2 protein – biochemical, small-molecule microarray, 635 nm fluorescence, stem cell growth factors, primary screen (AID 1073); conditions: higher = more signal
[6] = target: Pro-neuregulin-1, membrane-bound isoform (Homo sapiens) (UniProt Q02297); assay: small molecules binding neuregulin-1 protein – biochemical, small-molecule microarray, fluorescence 635/667, psychiatric disease protein project, primary screen (AID 1075); conditions: NRG1 binding, 635 nm fluorescence, higher = more signal;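 note: score combines 667 nm spot fluorescence with signal to noise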
[7] = system: Neuregulin-1 EGF-like domain; assay: small molecules binding NRG1 EGF domain – biochemical, small-molecule microarray, 635 nm fluorescence, primary screen (AID 1081); conditions: higher = more signal;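 note: binding of the protein to compounds printed on small-molecule microarray slides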
[8] = FRG1 expression reporter modulators in myotubes – cell-based, C2C12 myotubes, firefly/Renilla luciferase, luminescence, FRG1 inhibition for FSHD, primary screen (AID 1084); conditions: FRG1 promoter luciferase, higher = more signal, called active from +8 up or from −8 down
[9] = small molecules captured by biotinylated probe aFST – biochemical, small-molecule microarray, fluorescence 635/667, stem cell growth factor project, primary screen (AID 1086); conditions: higher = more signal;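 note: score merges 667 nm fluorescence with signal-to-noise of each printed compound spot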
[10] = binders of probe aHhip on microarray, primary screen, stem cell growth factor project, biochemical, small-molecule microarray, fluorescence 635/667 (AID 1087); conditions: higher = more signal;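 note: score merges spot fluorescence at 667nm with spot signal to noise ratio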
[11] = system: PRMT1 (protein arginine N-methyltransferase 1); assay: small molecules binding arginine methyltransferase PRMT1 – biochemical, small-molecule microarray, 635 nm fluorescence, primary screen (AID 1088); conditions: higher = more signal;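 note: binding of Prmt1 protein to compounds spotted on small-molecule microarray slides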
[12] = growth effects on S. cerevisiae YJM789 – YJM789 clinical isolate, OD600, 24 h, basal, primary screen (AID 1089); conditions: higher = more signal, called active from +8 up or from −8 down;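 note: growth of clinical yeast isolate S. cerevisiae YJM 789 seeded 1000 cells per well; test concentration not given here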
[13] = S. pombe growth modifiers, basal conditions – strain 972, OD600, 24 h, no modulator, primary screen (AID 1090);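 note: basal condition with compound alone and no growth modifier present; test concentration not given here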; conditions: S. pombe 972 growth, higher = more signal, called active from +8 up or from −8 down
[14] = budding yeast growth modifiers under rapamycin – strain BY4716, OD600, 96 h, primary screen (AID 1091); note: test concentration not given here; conditions: S. cerevisiae BY4716 + rapamycin, higher = more signal, called active from +8 up or from −8 down
[15] = target: Torsin-1A-interacting protein 2 (Homo sapiens) (UniProt Q8NFQ8); assay: small molecules binding lysate-expressed LULL1 – cell lysate, human LULL1 lysate, 635/667 nm fluorescence, primary screen (AID 1092); conditions: small-molecule microarray, hLULL1 lysate binding, 635 nm fluorescence; higher = more signal;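 note: probe is lysate of COS7 cells overexpressing human LULL1; score merges per-feature 667 nm fluorescence with signal-to-noise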
[16] = optical density change of DRC41 E. coli – strain DRC41, OD650, 24 h, E. coli filamentation project, primary screen (AID 1093);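 note: MC1000 strain lacking acrAB efflux and sulA so SOS filamentation is blocked; test concentration not given here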; conditions: E. coli DRC41 growth, higher = more signal, called active from +8 up or from −8 down
[17] = probe aLefty2 binding to arrayed compounds – biochemical, biotinylated probe, 635/667 nm fluorescence, primary screen (AID 1094); conditions: small-molecule microarray, higher = more signal;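 note: score merges spot fluorescence near 667 nm with spot signal-to-noise ratio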
[18] = system: Noggin (protein binding on small-molecule microarray); assay: small molecules binding Noggin protein – biochemical, 635/667 nm fluorescence, primary screen (AID 1095); conditions: 635 nm fluorescence, higher = more signal;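 note: score merges 667 nm feature fluorescence with signal to noise over triplicate slides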
[19] = target: Neurogenic locus notch homolog protein 3 (Homo sapiens) (UniProt Q9UM47); assay: small molecules binding NOTCH3 protein – biochemical, 635/667 nm fluorescence, primary screen (AID 1096); conditions: small-molecule microarray, 635 nm fluorescence, higher = more signal
[20] = probe aEGFR binding to arrayed compounds – biochemical, biotinylated probe, 635/667 nm fluorescence, primary screen (AID 1097); conditions: small-molecule microarray, higher = more signal;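 note: probe is a biotinylated anti-EGFR antibody binding compounds printed on slides; score combines fluorescence near 667 nm and signal to noise of each spot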

Sequence of Torsin-1A-interacting protein 2 (Homo sapiens) (Q8NFQ8 whole entry, looked up): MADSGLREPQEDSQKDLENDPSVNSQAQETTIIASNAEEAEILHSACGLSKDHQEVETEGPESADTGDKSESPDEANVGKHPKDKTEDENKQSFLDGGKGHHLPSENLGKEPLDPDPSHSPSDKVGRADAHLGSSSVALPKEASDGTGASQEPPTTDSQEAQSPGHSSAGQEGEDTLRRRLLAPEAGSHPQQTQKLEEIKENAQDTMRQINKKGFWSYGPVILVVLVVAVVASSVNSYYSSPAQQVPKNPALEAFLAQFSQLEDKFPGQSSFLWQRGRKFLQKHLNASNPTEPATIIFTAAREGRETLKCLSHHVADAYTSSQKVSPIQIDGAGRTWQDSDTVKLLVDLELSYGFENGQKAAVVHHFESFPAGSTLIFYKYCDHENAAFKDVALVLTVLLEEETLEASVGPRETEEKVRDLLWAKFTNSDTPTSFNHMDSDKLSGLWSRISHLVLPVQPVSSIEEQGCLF
Sequence of Neurogenic locus notch homolog protein 3 (Homo sapiens) (Q9UM47 whole entry, looked up): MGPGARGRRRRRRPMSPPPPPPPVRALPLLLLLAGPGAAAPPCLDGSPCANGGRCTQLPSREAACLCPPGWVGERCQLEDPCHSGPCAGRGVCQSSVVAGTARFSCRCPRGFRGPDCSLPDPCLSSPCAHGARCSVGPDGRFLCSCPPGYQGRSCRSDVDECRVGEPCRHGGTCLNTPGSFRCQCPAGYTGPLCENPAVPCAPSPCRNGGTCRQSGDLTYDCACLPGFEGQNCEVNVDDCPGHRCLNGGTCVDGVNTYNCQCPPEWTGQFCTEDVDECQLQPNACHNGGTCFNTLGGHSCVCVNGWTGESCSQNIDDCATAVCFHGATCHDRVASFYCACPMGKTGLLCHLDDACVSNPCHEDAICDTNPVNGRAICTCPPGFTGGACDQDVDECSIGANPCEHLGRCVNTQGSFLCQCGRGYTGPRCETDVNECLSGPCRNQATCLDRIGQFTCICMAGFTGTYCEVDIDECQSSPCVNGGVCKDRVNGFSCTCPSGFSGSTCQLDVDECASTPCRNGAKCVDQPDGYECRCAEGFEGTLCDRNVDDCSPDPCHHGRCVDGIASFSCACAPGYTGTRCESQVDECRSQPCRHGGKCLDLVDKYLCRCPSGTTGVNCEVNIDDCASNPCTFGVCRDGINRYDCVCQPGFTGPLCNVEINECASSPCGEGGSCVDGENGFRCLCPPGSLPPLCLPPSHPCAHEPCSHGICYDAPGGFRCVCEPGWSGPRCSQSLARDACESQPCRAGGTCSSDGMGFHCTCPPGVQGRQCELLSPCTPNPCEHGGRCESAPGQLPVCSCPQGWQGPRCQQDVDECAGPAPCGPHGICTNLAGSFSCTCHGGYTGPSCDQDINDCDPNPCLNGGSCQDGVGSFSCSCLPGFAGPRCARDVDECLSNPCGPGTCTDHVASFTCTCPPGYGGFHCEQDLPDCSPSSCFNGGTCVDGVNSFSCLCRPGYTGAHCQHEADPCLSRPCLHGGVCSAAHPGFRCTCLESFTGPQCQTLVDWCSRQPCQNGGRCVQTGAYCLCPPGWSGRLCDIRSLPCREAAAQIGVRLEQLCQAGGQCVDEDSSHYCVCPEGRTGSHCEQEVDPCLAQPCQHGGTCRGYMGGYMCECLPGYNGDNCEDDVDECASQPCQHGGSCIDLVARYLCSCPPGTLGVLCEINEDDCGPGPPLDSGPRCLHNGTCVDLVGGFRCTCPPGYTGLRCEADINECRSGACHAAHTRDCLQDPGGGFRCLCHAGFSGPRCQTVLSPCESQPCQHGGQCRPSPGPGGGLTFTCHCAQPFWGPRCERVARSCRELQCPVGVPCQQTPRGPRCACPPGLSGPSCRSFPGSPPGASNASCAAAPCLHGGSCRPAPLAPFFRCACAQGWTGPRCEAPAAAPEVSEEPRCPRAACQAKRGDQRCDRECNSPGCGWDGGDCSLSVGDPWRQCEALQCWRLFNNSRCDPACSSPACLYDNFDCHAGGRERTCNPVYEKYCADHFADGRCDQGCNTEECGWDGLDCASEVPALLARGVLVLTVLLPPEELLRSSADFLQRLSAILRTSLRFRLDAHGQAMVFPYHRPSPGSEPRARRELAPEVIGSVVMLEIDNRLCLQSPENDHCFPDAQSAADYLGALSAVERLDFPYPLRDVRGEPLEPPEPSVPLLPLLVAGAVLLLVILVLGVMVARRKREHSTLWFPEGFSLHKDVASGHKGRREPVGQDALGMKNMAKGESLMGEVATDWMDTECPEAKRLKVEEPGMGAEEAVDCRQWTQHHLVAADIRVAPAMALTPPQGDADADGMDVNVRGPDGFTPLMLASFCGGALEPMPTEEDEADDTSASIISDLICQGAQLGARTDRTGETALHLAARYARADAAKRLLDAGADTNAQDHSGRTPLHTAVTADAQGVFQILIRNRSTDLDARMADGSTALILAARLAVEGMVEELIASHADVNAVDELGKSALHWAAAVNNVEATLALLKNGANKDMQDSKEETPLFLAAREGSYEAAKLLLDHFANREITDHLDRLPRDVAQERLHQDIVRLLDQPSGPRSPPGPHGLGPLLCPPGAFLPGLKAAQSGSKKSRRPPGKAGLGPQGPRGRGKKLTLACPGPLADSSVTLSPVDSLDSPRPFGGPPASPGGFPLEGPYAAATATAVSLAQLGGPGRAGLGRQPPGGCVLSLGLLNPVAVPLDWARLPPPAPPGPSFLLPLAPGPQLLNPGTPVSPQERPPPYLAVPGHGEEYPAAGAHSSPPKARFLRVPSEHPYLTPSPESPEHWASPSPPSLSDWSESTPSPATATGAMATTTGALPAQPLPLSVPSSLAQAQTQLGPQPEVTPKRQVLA
Sequence of Pro-neuregulin-1, membrane-bound isoform (Homo sapiens) (Q02297 whole entry, looked up, the tested form may be a part, canonical isoform): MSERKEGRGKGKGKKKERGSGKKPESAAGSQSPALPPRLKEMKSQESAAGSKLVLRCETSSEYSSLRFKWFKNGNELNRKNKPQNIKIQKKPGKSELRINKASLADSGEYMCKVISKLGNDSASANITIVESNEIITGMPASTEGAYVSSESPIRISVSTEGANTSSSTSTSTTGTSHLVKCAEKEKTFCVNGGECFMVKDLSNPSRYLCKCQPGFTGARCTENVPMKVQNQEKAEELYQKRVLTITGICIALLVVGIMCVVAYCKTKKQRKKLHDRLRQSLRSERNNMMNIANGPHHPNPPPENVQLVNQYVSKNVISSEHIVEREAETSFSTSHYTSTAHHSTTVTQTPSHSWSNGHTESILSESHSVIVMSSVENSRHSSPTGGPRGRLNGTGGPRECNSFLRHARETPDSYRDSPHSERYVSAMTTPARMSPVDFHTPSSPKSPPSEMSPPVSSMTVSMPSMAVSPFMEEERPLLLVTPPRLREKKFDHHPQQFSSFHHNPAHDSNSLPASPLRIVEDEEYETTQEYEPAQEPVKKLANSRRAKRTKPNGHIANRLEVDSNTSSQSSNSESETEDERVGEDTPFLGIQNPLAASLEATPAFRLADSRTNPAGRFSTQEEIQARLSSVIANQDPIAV

| SMILES | composite z-score [1] | composite z-score [2] | composite z-score [3] | composite z-score [4] | composite z-score [5] | composite z-score [6] | composite z-score [7] | z-score [8] | composite z-score [9] | composite z-score [10] | composite z-score [11] | z-score [12] | z-score [13] | z-score [14] | composite z-score [15] | z-score [16] | composite z-score [17] | composite z-score [18] | composite z-score [19] | composite z-score [20] |
| --- | --- | --- | --- | --- | --- | --- | --- | --- | --- | --- | --- | --- | --- | --- | --- | --- | --- | --- | --- | --- |
| CC=CC(O)C1C=CC2C(=O)N(C)C(=O)C2N1N1CCCCC1 (stereo not given) | -0.0771 | 0.326 | -0.0231 | 0.862 | 1.45 | 1.85 | 1.26 | 1.89 (inactive) | 0.697 | -0.305 | 1.34 | -0.322 (inactive) | 1.01 (inactive) | -0.207 (inactive) | 3.52 | -1.53 (inactive) | 0.0974 | 0.605 | 1.09 | -0.115 |
| C=CCOC(=O)[C@@H]1[C@H]2C(=O)O[C@H](c3ccccc3)[C@H](c3ccccc3)N2[C@H](c2ccc(OCCOC(=O)[C@H]3C[C@H]4C(=O)N[C@@H](CC(C)C)C(=O)N4[C@H]3c3ccc(O)cc3)cc2)[C@@]12C(=O)Nc1ccc(I)cc12 | 0.054 | 1.42 | 0.0333 | 0.868 | 0.718 | 0.535 | 1.35 | -0.477 (inactive) | 0.496 | -0.0994 | 1.54 | 0.157 (inactive) | 1.11 (inactive) | 2.65 (inactive) | 2.75 | 0.574 (inactive) | -0.0229 | 1.81 | 1.06 | 0.0582 |
| COc1ccc([Si](C)(C)[C@H]2[C@H](CCn3cc(CCO)nn3)O[C@@]3(C(=O)N(Cc4ccc(N5C(=O)c6cccc7cccc5c67)cc4)c4ccccc43)[C@@H]2C)cc1 | -0.619 | 0.355 | -0.0583 | 0.53 | 0.611 | 1.16 | 1.1 | -4.65 (inactive) | 0.372 | 0.0695 | 1.55 | -0.246 (inactive) | 0.983 (inactive) | 6.07 (inactive) | 1.86 | 2.76 (inactive) | -0.0895 | 1.41 | 1.09 | -0.0371 |
| COc1cc2c(cc1OC)CN(C(=O)[C@H]1[C@@H]3C(=O)O[C@@H](c4ccccc4)[C@@H](c4ccccc4)N3[C@@H](c3ccc(OCCO)cc3)[C@]13C(=O)Nc1ccc(C#CCCO)cc13)CC2 | -0.0463 | 0.853 | 0.0746 | 0.844 | 1.43 | 1.39 | 0.874 | -0.0164 (inactive) | 0.707 | 0.305 | 1.54 | 2.48 (inactive) | 1.55 (inactive) | 5.29 (inactive) | 2.87 | 0.314 (inactive) | 0.0448 | 1.14 | 1.06 | -0.0069 |
| COc1ccc(C(O)C2C=CC3C(=O)N(c4ccccc4)C(=O)C3N2Nc2ccccc2)cc1OCc1ccccc1 (stereo not given) | 0.12 | 0.748 | 0.206 | 1.1 | 1.51 | 1.48 | 1.15 | 0.0678 (inactive) | 1.64 | 0.0515 | 1.57 | -0.177 (inactive) | 1.3 (inactive) | 0.25 (inactive) | 3.53 | -1.2 (inactive) | 0.104 | 0.88 | 1.03 | 0.0386 |
| CC(C)N1C(=O)[C@@]2(c3ccc([N+](=O)[O-])cc3)CC(=O)N(C3CCCCC3)[C@@H]2c2ccc(CO)cc21 | -0.437 | 0.0633 | -0.151 | -0.0689 | -0.465 | -0.299 | 0.209 | 1.25 (inactive) | -0.293 | -0.118 | 1.27 | -1.78 (inactive) | 0.353 (inactive) | -2.19 (inactive) | 0.198 | -1.43 (inactive) | -0.103 | 0.622 | -0.509 | -0.0565 |
| CCOC(=O)[C@@H]1[C@@H]2C(=O)N(CC)C(=O)[C@@H]2C[C@@H]1Sc1ccccc1 | -0.528 | 1.04 | 0.0308 | 0.712 | 1.39 | 0.354 | 1.33 | -1.02 (inactive) | 0.731 | -0.226 | 0.814 | -0.624 (inactive) | 0.792 (inactive) | 2.66 (inactive) | 1.69 | 0.0399 (inactive) | -0.0632 | -0.132 | 0.722 | 0.113 |
| O=C1OCC=C[C@H]2OC34C=CCN(Cn5nnc6ccccc65)C(=O)[C@H]3N(CCCCCCO)C(=O)[C@@H]4[C@@H]12 (stereo not given in full) | 0.492 | -0.334 | -0.163 | -0.54 | -0.522 | 1.91 | 1.52 | 0.215 (inactive) | -0.116 | -0.201 | -0.184 | -1.47 (inactive) | -1.19 (inactive) | -0.66 (inactive) | 1.29 | -0.218 (inactive) | -0.0356 | -1.04 | -0.0986 | -0.195 |
| CC(=O)N1Cc2ccccc2C[C@]2(N=C(c3ccc(OCCCO)cc3)O[C@@H]2c2ccccc2)C1=O | 0.864 | 0.688 | 0.0512 | 0.458 | 0.875 | 1.04 | 1.34 | -2.24 (inactive) | 0.33 | -0.238 | 1.55 | 0.369 (inactive) | -2.91 (inactive) | 13.6 (active) | 3.07 | 1.52 (inactive) | 0.0081 | 0.648 | 1.07 | 0.0557 |
| O=C(O)[C@H]1C[C@H]2C(=O)N3CCC[C@H]3C(=O)N2[C@H]1c1cccc(OCCO)c1 | 0.376 | 0.812 | -0.0985 | 0.178 | -0.237 | 0.337 | 1.25 | 6.19 (inactive) | -0.0791 | 0.176 | 1.04 | -0.187 (inactive) | -0.391 (inactive) | 0.0709 (inactive) | 2.55 | 0.849 (inactive) | 0.027 | 0.287 | 0.237 | -0.109 |

— PubChem BioAssay
